The source of these data is PubChem BioAssay.

Experiment [1] in a line: viability loss in pontine glioma line – cell-based, JHH-DIPG-1, MIPE4.0, CellTiter-Glo, qHTS, dose response (AID 1347062; cut-off not given, nearly all actives have AC50 up to about 27 µM). The following applies: JHH-DIPG-1 viability, CellTiter-Glo ATP luminescence. A general note: In ATP-based viability assays light output follows the ATP content of the culture.
Experiment [2] in a line: viability loss in pontine glioma line – cell-based, SU-DIPG-IV, MIPE4.0, CellTiter-Glo, qHTS, dose response (AID 1347063; cut-off not given, nearly all actives have AC50 up to about 30 µM;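 note: compound exposure lasted 48 hours before the viability readout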). The following applies: CellTiter-Glo ATP luminescence.
The nature of experiment [3]: viability loss in pontine glioma line – cell-based, SU-DIPG-XIII, MIPE5.0, CellTiter-Glo, qHTS, dose response (AID 1347064; cut-off not given, nearly all actives have AC50 up to about 23 µM;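 for AC50: cells exposed to compound for 48 hours before the viability read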). To be noted: CellTiter-Glo ATP luminescence.
Experiment [4] in a line: viability loss in pontine glioma line – cell-based, SU-DIPG-XXV, MIPE5.0, CellTiter-Glo, qHTS, dose response (AID 1347065; cut-off not given, nearly all actives have AC50 up to about 26 µM;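 note: cells exposed to compound for 48 hours before ATP readout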). The following applies: CellTiter-Glo ATP luminescence.
The nature of experiment [5]: growth inhibition of DIPG cells – cell-based, MIPE4.0 library, CellTiter-Glo luminescence, qHTS (AID 1347066; cut-off not given, nearly all actives have AC50 up to about 30 µM;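 note: cells exposed to compound for 48 hours before readout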). The following applies: SU-DIPG-VI viability, CellTiter-Glo ATP luminescence.
A short description of experiment [6]: JHH-DIPG-1 glioma cell viability, MIPE5.0 library, CellTiter-Glo luminescence, qHTS (AID 1347067; cut-off not given, nearly all actives have AC50 up to about 26 µM;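 note: cells exposed to compound for 48 hours before readout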). The following applies: JHH-DIPG-1 glioma viability, CellTiter-Glo ATP luminescence.
Experiment [7] is described as follows: growth inhibition of DIPG cells – cell-based, MIPE5.0 library, qHTS (AID 1347068; cut-off not given, nearly all actives have IC50 up to about 30 µM;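 for IC50: cells exposed to compound for 48 hours before viability readout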). The following applies: SU-DIPG-XXV viability. (In general: Quantitative high-throughput screening tests each substance at several concentrations.)
The target in experiment [8] is Mitogen-activated protein kinase 7 (Homo sapiens) (UniProt Q13164). As to the kind of experiment: Gal4-ERK5 driven luciferase induction – cell-based, HTS, primary screen (AID 1508626;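 active = luciferase signal above three times the same-plate solvent-only control wells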;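 note: luciferase driven by Gal4-ERK5 fusion binding five Gal4 sites before minimal TATA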). To be noted: HeLa Gal4-ERK5 transactivation, 18 h, at 5 µM, stronger effect = higher value.
Experiment [9] can be described thus: galactose survival enhancers in mitochondrial complex I cybrids – cell-based, galactose medium, ATP luminescence, primary screen (AID 1645843;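 active = z-score of at least 1.8 in each of two replicates, scored against plate mean and spread of sample wells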;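 note: positive z means more ATP and so rescue of galactose-driven cybrid death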). To be noted: complex I mutant cybrid cells, 72 h, stronger effect = higher value.
The nature of experiment [10]: growth inhibition, single agents and combos, LFS_MB_1R, cell-based, cisplatin or BGB combos, synergistic combos for chromothripsis tumors (AID 1671452).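 Note: cells exposed for 96 hours before readout.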 The following applies: LFS_MB_1R medulloblastoma cells, stronger effect = higher value.
The nature of experiment [11]: growth inhibition, single agents and combos, CRL2098, cell-based, BGB or cisplatin IC20 combos, synergistic combos for chromothripsis tumors (AID 1671454).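 Note: cells exposed for 96 h before readout; 0% = vehicle DMSO and 100% = killing by high DMSO.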 To be noted: CRL2098 osteosarcoma cells, drug combinations, stronger effect = higher value.
Experiment [12] can be described thus: growth inhibition, single agents and combos, HD-MB03, cell-based, BGB or cisplatin IC20 combos, synergistic combos for chromothripsis tumors (AID 1671455; in the data active = inhibition above about 83%;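 note: 0% = vehicle DMSO and 100% = high DMSO as cytotoxic control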). To be noted: HD-MB03 medulloblastoma cells, stronger effect = higher value.
A short description of experiment [13]: growth inhibition, single agents and combos, UWB1.289, cell-based, BGB or cisplatin combos, synergistic combos for chromothripsis tumors (AID 1671456).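 Note: cells exposed to compound for four days; 0% = vehicle DMSO and 100% = killing by high DMSO.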 To be noted: UWB1.289 ovarian carcinoma cells, stronger effect = higher value.
The nature of experiment [14]: growth inhibition, single agents and combos, LFS_MB_2R, cell-based, cisplatin combos, synergistic combos for chromothripsis tumors (AID 1671457).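 Note: cells exposed to compound for four days before readout.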 The following applies: LFS_MB_2R medulloblastoma cells, stronger effect = higher value.
Experiment [15] in a line: UWB1.289_BRCA1 ovarian cancer growth, cell-based, BGB or cisplatin combinations (AID 1671459). The following applies: UWB1.289 BRCA1 ovarian carcinoma, drug combinations, stronger effect = higher value.
Experiment [16] can be described thus: drug combination toxicity in non-malignant astrocytes – cell-based, BGB or cisplatin IC20 combos, cytotoxicity control for chromothriptic childhood tumor combination screen (AID 1671460).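 Note: cells exposed to compounds for 96 hours before viability readout; 0% = vehicle and 100% = killing control.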 The following applies: Human astrocytes, viability inhibition, drug combinations, at 0.5 µM, stronger effect = higher value.
The nature of experiment [17]: BT084 cell growth, single and combined drugs, ICGC_MB145, cisplatin and BGB IC40 combos (AID 1671461).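 Note: cells exposed to drugs for 96 hours; 0% = vehicle DMSO and 100% = high DMSO full killing control.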 To be noted: BT084 medulloblastoma cells, drug combinations, stronger effect = higher value.
A short description of experiment [18]: RCMB18 cell growth, single agent and combined, cisplatin and BGB IC40 combos (AID 1671462).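 Note: cells exposed to compound for four days.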 The following applies: RCMB18 medulloblastoma cells, stronger effect = higher value.
Experiment [19] is described as follows: CRL1545 cell growth, single agent and combined, cisplatin and BGB IC20 combos (AID 1671464).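 Note: cells exposed to compound for 96 hours before readout; 0% = vehicle DMSO and 100% = high DMSO killing control.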 The following applies: CRL1545 osteosarcoma cells, stronger effect = higher value.
Setting [20] is: measured here: combination with cisplatin, at 0.5 µM.
[21] abbreviates: measured here: combination with cisplatin, at 5 µM.

Each structure is given as a SMILES string. Results filed as inconclusive are left out. Active and inactive are the calls of the source. Cut-off read from the data, not from the text of the source, unless noted: active = inhibition above about 80%; inactive = the rest.

Chain of Mitogen-activated protein kinase 7 (Homo sapiens) (Q13164 whole entry, looked up, the tested form may be a part): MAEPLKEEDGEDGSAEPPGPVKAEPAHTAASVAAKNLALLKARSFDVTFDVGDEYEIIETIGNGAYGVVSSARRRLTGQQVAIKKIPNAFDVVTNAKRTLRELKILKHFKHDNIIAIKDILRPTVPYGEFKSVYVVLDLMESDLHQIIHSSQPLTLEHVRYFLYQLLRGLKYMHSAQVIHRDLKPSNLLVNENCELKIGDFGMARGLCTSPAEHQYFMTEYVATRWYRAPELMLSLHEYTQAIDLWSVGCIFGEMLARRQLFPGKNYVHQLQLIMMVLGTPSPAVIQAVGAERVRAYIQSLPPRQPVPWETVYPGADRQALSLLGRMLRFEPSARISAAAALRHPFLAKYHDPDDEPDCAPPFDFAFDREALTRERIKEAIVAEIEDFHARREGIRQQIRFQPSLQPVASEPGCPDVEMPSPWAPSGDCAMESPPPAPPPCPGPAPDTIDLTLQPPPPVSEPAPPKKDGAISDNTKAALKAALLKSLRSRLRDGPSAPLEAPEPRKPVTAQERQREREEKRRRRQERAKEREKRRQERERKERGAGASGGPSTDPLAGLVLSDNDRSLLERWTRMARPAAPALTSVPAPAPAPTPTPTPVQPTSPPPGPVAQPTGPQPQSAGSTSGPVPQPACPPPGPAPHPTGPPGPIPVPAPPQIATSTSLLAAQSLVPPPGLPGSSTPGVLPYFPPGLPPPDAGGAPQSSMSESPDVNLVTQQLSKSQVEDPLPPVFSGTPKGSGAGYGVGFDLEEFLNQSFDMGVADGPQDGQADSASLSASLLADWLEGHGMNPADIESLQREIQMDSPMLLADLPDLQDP

Regarding `CCCCCCCCCCCCCCCCCCCCCCO`, the compound was called inactive in experiment [1], in experiment [2], in experiment [3], in experiment [4], in experiment [5] and in experiment [6]. Besides, the compound was classed as inactive in experiment [7]. The luciferase signal in experiment [8] is 140 AU (inactive).
Consider `CC(=O)Oc1cc(C(C)C)c(OCCN(C)C)cc1C`, for which the z-score in experiment [9] was 0.335 (inactive).
As to `COc1ccc2[nH]c(S(=O)Cc3ncc(C)c(OC)c3C)nc2n1` (stereo unspecified), in experiment [7], the outcome was inactive. Moreover, the z-score in [9] is 0.825 (inactive).
Regarding `CNC1CCCN(c2c(F)cc3c(=O)c(C(=O)O)cn(C4CC4)c3c2OC)C1` (stereo unspecified), the call in [1], in [3], in experiment [4], in experiment [6] and in experiment [7] was inactive. Further, the inhibition – broadly, the drop in the measured response relative to a control, in per cent – was -44.6% (inactive) in [10] (at 0.5 µM); -12.2% in experiment [10] (measured here: combination with BGB IC40, at 0.05 µM); -60.6% in experiment [10] (setting [20]); -26% in [10] (setting [21]); -81.1% (inactive) in [11] (at 0.5 µM); -82.3% in experiment [11] (measured here: combination with BGB at IC20, at 0.5 µM). Further, the inhibition was -105% in experiment [11] (measured here: combination with cisplatin at IC20, at 0.5 µM); -11% (inactive) in experiment [12] (at 0.5 µM); -20.4% in experiment [12] (measured here: combo with BGB at IC20, at 0.5 µM); -17.8% in experiment [12] (measured here: combo with cisplatin at IC20, at 0.5 µM); -14.8% (inactive) in experiment [13] (at 0.5 µM); -34.6% in [13] (measured here: inhibition with BGB combination, at 0.05 µM). The inhibition in [13] (measured here: inhibition with cisplatin combination, at 0.05 µM) was 0.742%; in [14] (at 0.5 µM), -13.2% (inactive); in experiment [14] (setting [20]), -14.1%; in experiment [14] (setting [21]), -12.8%; in experiment [15] (BGB combination, concentration series, at 5 µM) it was -8.91%; in experiment [15] (at 0.5 µM) it was -19.1% (inactive). For the same compound, the inhibition in experiment [15] (cisplatin combination, concentration series, at 5 µM) is -12.5%; in experiment [16] it was 2.51% (inactive); in [16] (measured here: combo with BGB IC20), -0.992%; in [16] (measured here: combo with cisplatin IC20) it was -5.96%; in experiment [17] (at 0.5 µM) it was -3.94% (inactive); in experiment [17] (cisplatin combination, at 0.5 µM) it was -12.4%. For the same compound, the inhibition in experiment [17] (cisplatin combination, at 5 µM) is -20.7%; in experiment [17] (measured here: BGB IC40 combination 0.05 uM, at 0.05 µM), -4.46%; in experiment [17] (single agent, at 5 µM), -9.28%; in experiment [18] (at 0.5 µM), -11% (inactive); in experiment [18] (cisplatin combo, at 5 µM) it was -11%; in experiment [18] (measured here: BGB IC40 combination, at 0.05 µM) it was -0.266%. In addition, the inhibition in experiment [18] (setting [20]) was -4.57%; in [18] (single agent, at 5 µM), -28%; in experiment [19] (at 0.5 µM) it was -47.5% (inactive); in [19] (measured here: with BGB IC20 combination, at 0.5 µM), -52.5%; in [19] (measured here: with cisplatin IC20 combination, at 0.5 µM), -45%; in [19] (single agent, at 0.05 µM) it was 2.8%. The inhibition in experiment [19] (single agent, at 5 µM) was -16.1%.
Take `O=[N+]([O-])c1ccc(O)c2ncccc12`: the AC50 (in general, the midpoint of the concentration-response curve, whichever way the signal moves) in [3] was 3.32 µM (active); in [4], 9.34 µM (active); in experiment [6], 2.95 µM (active). The half-inhibitory concentration (IC50) (in general, the midpoint of a concentration-inhibition curve) in experiment [7] is 23.5 µM (active).
For the compound `CC(S)C(=O)NCC(=O)O` (stereo unspecified), the call in experiment [1], in experiment [5] and in [7] was inactive.
Regarding `CC(=O)NCCCS(=O)(=O)O`, the result in experiment [3], in experiment [4] and in experiment [7] was inactive. Moreover, the luciferase signal in experiment [8] was 52 AU (inactive).
Consider `CNCCCC1c2ccccc2C=Cc2ccccc21`, for which the luciferase signal in experiment [8] is 40 AU (inactive). Further, the z-score in experiment [9] was -1.15 (inactive).
